Measurements from the supplement of paper PMC3334620.
Whole data set: some 33,000 sequences, median “E-score (-0.5 to 0.5)” near -0.036, cut for the highest 2% near 0.37. This is one part of a sample in which the highest values are shown more often than they occur.

What follows are sequences tested against T1, Yer064c (UniProt P40041) (assay: PBM E-score (8-mer binding enrichment) (E-score (-0.5 to 0.5)); higher = stronger / more preferred TF binding). Details: protein concentration: 200 nM; construct: GST-full length.
T1 sequence: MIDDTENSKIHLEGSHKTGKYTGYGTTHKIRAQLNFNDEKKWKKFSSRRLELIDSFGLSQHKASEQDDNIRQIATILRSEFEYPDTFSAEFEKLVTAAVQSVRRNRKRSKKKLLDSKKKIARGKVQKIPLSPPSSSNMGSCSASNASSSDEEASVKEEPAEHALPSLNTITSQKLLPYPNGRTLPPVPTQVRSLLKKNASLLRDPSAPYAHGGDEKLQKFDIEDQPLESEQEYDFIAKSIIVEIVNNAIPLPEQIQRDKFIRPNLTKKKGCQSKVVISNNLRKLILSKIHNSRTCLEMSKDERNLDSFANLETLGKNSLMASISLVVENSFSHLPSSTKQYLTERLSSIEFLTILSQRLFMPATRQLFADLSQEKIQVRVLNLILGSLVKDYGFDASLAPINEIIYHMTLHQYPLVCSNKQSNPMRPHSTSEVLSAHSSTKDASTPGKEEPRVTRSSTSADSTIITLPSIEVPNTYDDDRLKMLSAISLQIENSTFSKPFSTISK
Experimental: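 Universal 'all 10-mer' protein binding microarrays (Agilent AMADID 015681) probed with GST-tagged S. cerevisiae TFs (full-length or DBD) made by in vitro transcription/translation (PURExpress), about 100-200 nM. Bound TF was detected with fluorescent anti-GST. Each ungapped 8-mer (which stands for itself and its reverse complement) is scored by the PBM enrichment score (E-score), a modified Wilcoxon-Mann-Whitney statistic from -0.5 to +0.5, computed with the Universal PBM Analysis Suite. Scale: above 0.35 generally sequence-specific binding.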

Sequence	PBM E-score
AATCATTA	0.397
GCGACTCA	0.483
CTGAGTAC	0.291
ACGAGTCT	0.312
CACTTTCG	-0.131
ACCAAGAG	-0.00272
AATGGAGA	-0.0502
ACTCTCAA	0.257
GACTCTAA	0.381
CAGTAGTC	0.403
ATTGATTA	0.286
ATGTCAGA	-0.0808
CAGGACTC	0.344
GAATGCCA	-0.127
CTTGACTC	0.463
ATGATTCA	0.49
AGCGGATG	-0.0548
CACTACCA	-0.0175
CTAGTCGA	0.214
AGCTACGG	-0.0957
CCTCATAG	-0.00122
AACTGACA	-0.287
GCGCCATA	-0.26
AGAAGTCG	0.207
AAAGTCAG	0.323

Sequence	PBM E-score
GTAAGTGA	0.131
GCAGTCCC	-0.00282
GCAACTAA	0.0789
TCAATCAA	0.281
CGTCAAAG	0.0679
AATTCAAT	0.0175
ACGGGCCT	-0.363
CGGGGCAG	-0.052
GCGACTAC	0.391
GTACTCAC	0.387
ACTGTCAA	-0.0537
CACTAGTC	0.274
GCGACTGA	0.31
AGACTACT	0.376
AGAGTCGG	0.326
AACTCCTC	-0.169
CTACTAAA	0.00127
GCGAGTCC	0.262
AAGATGCC	-0.214
TAAGTCAA	0.344
GATGCTCC	-0.345
AGTGATTG	0.362
GGTCGCTA	-0.197
CACTCACC	0.207
ACAGAGTA	0.0495

Sequence	PBM E-score
CCTCATAC	-0.153
TAGACTAA	0.3
ACGATTGC	0.0745
AATGAATT	0.0966
CCAAGCTC	-0.22
GAAATCAC	0.347
ACACTTTC	-0.0867
GTATTGTA	-0.0603
CTGACCCC	-0.221
ACGAGTAG	0.039
AGGGATAG	-0.255
ATGGCTCA	0.422
CAATAGTC	0.409
GTTGTCGA	-0.158
AGTCACTA	0.469
ATCCAAAC	0.00765
AATCAAGA	0.235
CCTCATTA	0.0877
CCGGGTGA	0.176
ATTAGTGG	0.11
GTTACTTA	0.163
CTCAAATC	0.158
GCTGATTA	0.392
AGGAGCGC	-0.205
ACGGTACG	0.0345

Sequence	PBM E-score
AAGTGACT	0.453
GCATCATA	0.0926
AAGTCCCT	-0.127
CGTGATAC	-0.131
CCGAAAAA	0.0649
AGGTGCAC	-0.143
CAGTCAAG	0.267
GGACTCAC	0.43
GATAGTCC	0.296
ATGACTTC	0.469
CACTCACG	0.112
CGAGTCAG	0.46
GACGAGAC	-0.0639
ATTCCTAA	0.183
TAGGACTA	0.357
CCGTAGTA	-0.15
TGTATCAA	0.187
AATGATTA	0.449
CCTAATCG	0.0953
CCCCACCC	-0.0582
GCTTCGAC	-0.126
CATTCTAC	-0.179
AATGATTC	0.464
ACCGAACT	-0.0318
AATCAGGG	0.271

Sequence	PBM E-score
TGTCAGAA	-0.00325
AACCCATA	0.111
AACTGACT	0.404
AATCACAG	0.359
AAGGGTGT	-0.00845
AACTCTAC	-0.212
ACTAATCA	0.403
AATTAGTC	0.446
ATATAGTC	0.403
AGTGTCAT	0.0731
AGGCCTCG	-0.184
CATAGCAA	-0.0521
CCTTAGTC	0.41
ATCACCCA	0.135
CGGAGTCC	0.307
CGTCTTAC	-0.141
TACAGTGA	0.211
CTAAGTCA	0.449
GTGTTGGA	-0.127
CCTCATCG	-0.207
ATTGACTG	0.275
GTGCGGCA	-0.143
AAATCATC	0.403
GGTGACTA	0.486
CACCTACG	0.0159

Sequence	PBM E-score
CGCGAGTC	0.405
ACATCCCT	-0.0971
GGCGACGA	-0.226
CATGGCCG	-0.31
AGTAGTCG	0.381
AAAGTCAT	0.455
AAAACCCT	-0.047
ATCATTTA	0.327
CAATTCCA	-0.297
AAGGAAGG	-0.0955
GCTGACTA	0.467
TCTAGTAA	-0.0245
CCAGGATC	-0.0208
CAAGATTA	0.199
GCTAATCC	-0.145
GTAGGAAA	0.00646
AATTCATA	0.0256
AAGACAAT	-0.0159
ACCTGACG	-0.192
ATCCATTC	0.0758
GGACGTAC	-0.0832
ACGATTCA	0.298
TACTCGCA	0.211
TGACTCCA	0.479
AGCTTGGC	-0.115

Sequence	PBM E-score
CTCTGTCC	-0.14
AAGAGTCT	0.355
TACCGCCA	-0.125
GGGCCGAA	-0.287
AGCGAGGC	-0.282
ATAGCTGC	0.00331
CTGTCACA	0.16
GATTCAGC	0.258
AGGTGGAC	-0.133
GACTCTGA	0.392
ATTAGTCC	0.373
AGTCAAGG	0.392
GAGGTAAA	0.122
GATCATCC	0.171
CCGTCGCG	-0.0591
AACTCGCA	0.0388
CAGTAGCC	-0.116
AATGTGTA	0.222
ATCTCTAG	-0.0229
GACTATCC	0.404
TCTCATAA	0.209
CACAGTCG	0.203
